Experimental findings from PubChem BioAssay (NCI) are described below.

Compounds without any hit were thinned out: in the full panel of roughly 83,000, 20% have a hit.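 The test compound was applied at a single concentration to cells in 96-well plates for 48 hours, and percent growth was recorded.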 The source made the active and inactive calls. Rule for the calls: active = growth percent below 10; inactive = the rest.

For this assay, the system named is HCC-2998 colon. In words: NCI-60 one-dose screen, 48 h (100 = growth as untreated, 0 = no growth, -100 = all killed). As to conditions: 10 µM unless noted.
Consider `COc1cccc(-c2nn(-c3ccccc3)cc2-c2ccnc(NCCCN)c2)c1`, for which the growth was 65.6% (inactive).

For `Cn1cnc2c1c(=O)n(CCC(=O)Nc1ccc(F)cc1)c(=O)n2C`, the growth was 108% (inactive).

In the case of `C=C(C)[C@@H]1CC[C@]2(C=O)CC[C@]3(C)[C@H](CC[C@@H]4[C@@]5(C)C/C(=C/c6cccnc6)C(=O)C(C)(C)[C@@H]5CC[C@]43C)[C@@H]12`, the growth was 99% (inactive).

On to `CN(C)c1cccc2[nH]c(-c3[nH]ncc3Nc3ccnc(N)n3)nc12`, for which the growth was -41.9% (active).

`O=Cc1nc2ccccc2[nH]1`: the growth is 107% (inactive).

As to `COc1cc2nc(Cl)nc(Nc3cccc(C(=O)/C=C/c4ccc(Br)cc4)c3)c2cc1OC`, the growth was 104% (inactive).

On to `CC[C@H](CC[C@@H](C)[C@H]1CC[C@H]2[C@@H]3/C(=C/c4cccnc4)C(=O)C4=CC(=O)CC[C@]4(C)[C@H]3CC[C@]12C)C(C)C`, for which the growth is 98.8% (inactive).

In the case of `C=C(C)[C@@H]1CC[C@]2(c3nnc(-c4ccncc4)o3)CC[C@]3(C)[C@H](CC[C@@H]4[C@@]5(C)CCC(=O)NC(C)(C)[C@@H]5CC[C@]43C)[C@@H]12`, the growth was 103% (inactive).

For the compound `COc1cc(NC(C)CN(CC(C)C)C(C)C)c2ncccc2c1` (stereo not drawn), the growth is 103% (inactive).

As for `Nc1c2c(nc3ccc(Cl)cc13)CC(c1ccccc1)CC2=O` (stereo not drawn), the growth is 67.3% (inactive).

Consider `COC(=O)[C@]12CC[C@@H](C)[C@H](C)[C@@H]1C1=CC[C@@H]3[C@@]4(C)C[C@@H](O)[C@H](O)[C@@](C)(CO)C4=CC[C@@]3(C)[C@]1(C)CC2`, for which the growth was -86.5% (active).

On to `CCC1C(=O)COC1=O` (stereo not drawn), for which the growth is 107% (inactive).

In the case of `C=C(C)[C@@H]1CC[C@]2(C)[C@H](CC=C3[C@@H]4CC(C)(C)CC[C@]4(C(=O)OC)CC[C@]32C)[C@@]1(C)CC/C(N)=N/O`, the growth is -53% (active).

Take `O=C(/C=C/c1cccc2ccccc12)Nc1ncc(Cc2ccccc2)s1`: the growth was 54.3% (inactive).

As for `N#Cc1c(-c2ccc(O)cc2)c2c(N)nn(-c3ccccc3)c2[nH]c1=O`, the growth was 110% (inactive).

Take `COc1ccc(-c2c(-c3nc4ccc(N5CCOCC5)cc4[nH]3)[nH]c(C)c2C(C)=O)cc1`: the growth was 35% (inactive).

Take `c1ccc(-c2nc(Nc3ccc(-c4nc5ccccc5[nH]4)cc3)nc(N3CCOCC3)n2)cc1`: the growth was -80.7% (active).

For the compound `Cc1cc2nc3c4cc(Cl)ccc4n(CCN(C)C)c3nc2cc1C`, the growth was -23.7% (active).

As for `Cc1cc(N2CCOCC2)nc(N(CCCNc2ccnc3cc(Cl)ccc23)Cc2ccco2)n1`, the growth was 87.9% (inactive).

With `Cc1cc(N(CCNc2ccnc3cc(Cl)ccc23)Cc2ccco2)nc(Cl)n1`, the growth is 62.2% (inactive).

Regarding `COc1ccc(/C=C/C(=O)NCCO)cc1`, the growth is 103% (inactive).

As for `O=C1NC(c2ccc(Cl)c(Cl)c2)=C/C1=C\c1ccccc1`, the growth was 103% (inactive).

Turning to `N#C/C(=C\c1ccc(-c2ccccc2)o1)c1nc(-c2ccco2)cs1`, the growth was 32.1% (inactive).

As for `C=C1C(=O)O[C@H]2[C@H]1CC/C(COC(=O)NCc1c[nH]c3ccccc13)=C\CC[C@@]1(C)O[C@@H]21`, the growth is 97.9% (inactive).

As for `Cn1cc(-c2csc(-c3cn(CCN)c4ccccc34)n2)c2cccnc21`, the growth is 65.3% (inactive).

Turning to `C=C(C)[C@@H]1CC[C@]2(C)[C@H](CC[C@@H]3[C@H]4[C@H]5OC[C@@]4(CCC5(C)C)CC[C@]32C)[C@@]1(C)CCCN`, the growth is -68.4% (active).

In the case of `CC[C@]12C=CCN3CC[C@@]4(c5cc([C@H]6CCC(=O)N6)c(OC)cc5N(C)[C@H]4[C@@](O)(C(=O)OC)[C@@H]1OC(C)=O)[C@@H]32`, the growth was 110% [2.5 µM] (inactive).

Turning to `COc1cc2c(cc1-c1c(C)noc1C)ncc1nc(C3CCCCC3)n([C@@H](C)COC(F)F)c12`, the growth was 50.5% (inactive).

For the compound `COc1ccc(/C=C(\C#N)c2cc3ccccc3n2S(C)(=O)=O)cc1`, the growth is 94% (inactive).

Consider `CCc1cccc(CC)c1NC(=O)c1sc2nc3c(cc2c1N)CCCC3`, for which the growth was 95.4% (inactive).

`O=C1CCC/C=C\C[C@H]2C=C(Cl)C(=O)/C2=C/C[C@H](CCCCC(F)(F)F)OC(=O)CCC/C=C\C[C@H]2C=C(Cl)C(=O)/C2=C/C[C@H](CCCCC(F)(F)F)O1`: the growth is -54.7% [7.5 µM] (active).

Consider `COc1cc(-c2cc3ncccc3c3nc(N)c4cccnc4c23)cc(OC)c1OC`, for which the growth was 40.2% (inactive).

For the compound `COC(=O)[C@]12CC[C@@H](C)[C@H](C)[C@@H]1C1=CC[C@@H]3[C@@]4(C)C[C@@H](OC(C)=O)[C@H](O)[C@@](C)(CO)[C@@H]4[C@H](O)C[C@@]3(C)[C@]1(C)CC2`, the growth was -87.8% (active).

Take `Cc1ccc(N(CC(=O)Nc2ccc(S(=O)(=O)NC3CCN(C)CC3)cc2)S(=O)(=O)c2ccc(Cl)cc2)cc1`: the growth is 30.4% (inactive).

`N#CC1=C(N)Oc2ccc3ccccc3c2C1c1ccccc1` (stereo not drawn): the growth was 69.3% (inactive).

Turning to `COc1ccc(C(=O)/C=C/c2cc(-c3cc(OC)c(OC)c(OC)c3)n[nH]2)cc1OC`, the growth was -77.2% (active).

Turning to `Cn1c(/C(C#N)=C/c2ccc3ccccc3c2)cc2ccccc21`, the growth is 16.9% (inactive).

As for `CCN(CC)c1ccc(/C=C/c2cc(C)c3ccccc3n2)cc1`, the growth was 62.4% (inactive).
